Assay outcomes from PubChem.
CHX counter = Cycloheximide Counterscreen for Small Molecule Inhibitors of Shiga Toxin; cell reporter, cycloheximide protein synthesis inhibition counterscreen; max response, %; 12% of 300,000 active; AID 2314, 2010; in the data active = max response mostly above about 13%, no sharp cut-off; inactive = mostly below about 14%; also: read at 38.3 µM for the half of the compounds with a filed dose; 0% is about no effect
Sm TGR inh = qHTS Assay for the Inhibitors of Schistosoma Mansoni Peroxiredoxins; Schistosoma mansoni thioredoxin glutathione reductase (TGR), Q962Y6; purified TGR, DTNB reduction, TNB absorbance 405 nm; Potency, µM (highest dose often 114 µM), without a hit: top-dose activity change, negative = inhibition, most hits filed as inhibitors; 3% of 360,000 active; AID 485364, 2010; also: potency is read from the fitted curve at half-maximal effect; % is scaled to controls: 0 for no effect and ±100 for the full control effect; nearly all actives have a fitted effect of over 60% in size
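First, TGR (20 nM dispensed) and NADPH were mixed with compound. Second, a 15 min room-temperature incubation followed. Third, further NADPH and then DTNB were added to start the reaction. Finally, TNB absorbance was monitored kinetically.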
LmPK inh = qHTS Assay for Inhibitors of Leishmania Mexicana Pyruvate Kinase (LmPK) | Q27686 | purified LmPK, Kinase-Glo ATP luminescence, 1 h | Potency, µM (titrated, usually from 57.5 µM), inactives show top-dose activity change, negative = inhibition, usual class: inhibitors | 0.37% of 290,000 active; also: potency is read from the fitted curve at half-maximal effect; % is scaled to controls: 0 for no effect and ±100 for the full control effect
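qHTS format; LmPK 0.1 nM; substrates PEP 0.5 mM and ADP 0.1 mM. One-hour room-temperature incubation, then coupled luciferase luminescence; 0.5 nM enzyme wells mark activation.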
Shiga inhibitor = A qHTS for Small Molecule Inhibitors of Shiga Toxin; Vero cells, Shiga toxin protein synthesis inhibition reporter; 9.2% of 290,000 active; inhibition, % at 38.7 µM; in the data active = inhibition mostly above about 28%, no sharp cut-off; inactive = mostly below about 43%; also: 0% is about no effect
TbPYK inhibitor = qHTS of Trypanosoma Brucei Inhibitors | pyruvate kinase (Trypanosoma brucei), Q57TT1 | TbPYK enzyme, Kinase-Glo Plus ATP luminescence, 45 min | Potency, µM (highest dose often 76.8 µM), for inactives: at the highest dose activity, negative = inhibition, usual class: inhibitors | 0.12% of 410,000 active | AID 624173, 2012; also: potency is read from the fitted curve at half-maximal effect; % is scaled to controls: 0 for no effect and ±100 for the full control effect; nearly all actives have a fitted effect of over 50% in size
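Assay buffer: 50 mM TEA pH 7.2, 100 mM KCl, 10 mM MgCl2, 0.05% BSA, 0.01% Tween-20. Pyruvate kinase from T. brucei plus substrate met compound, then ADP (130 uM final). Luminescence was read post 45 min RT.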
Giardia FBPA inh = qHTS Assay for Inhibitors of Fructose-1,6-bisphosphate Aldolase from Giardia Lamblia; purified Giardia FBPA; Potency, µM (highest dose often 59.6 µM), inactives show at the top dose activity, negative = inhibition, actives largely listed as inhibitors; 0.71% of 290,000 active; AID 2451, 2010; also: potency is read from the fitted curve at half-maximal effect; % is scaled to controls: 0 for no effect and ±100 for the full control effect; nearly all actives have a fitted effect of over 55% in size
Target sequence (A8B2U2 whole entry, looked up): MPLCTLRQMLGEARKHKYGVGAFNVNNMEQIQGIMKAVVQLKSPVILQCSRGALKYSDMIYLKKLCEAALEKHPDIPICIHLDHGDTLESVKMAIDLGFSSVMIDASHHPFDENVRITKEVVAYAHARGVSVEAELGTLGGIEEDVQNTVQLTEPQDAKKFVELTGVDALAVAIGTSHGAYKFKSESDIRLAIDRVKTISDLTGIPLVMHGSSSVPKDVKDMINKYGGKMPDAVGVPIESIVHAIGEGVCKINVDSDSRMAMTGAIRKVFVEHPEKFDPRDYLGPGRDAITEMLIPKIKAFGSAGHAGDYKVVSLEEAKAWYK
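40 nM FBPA preincubated 10 min at RT with compound (up to 57.5 uM final), then substrate plus GAPDH/TPI/NAD/arsenate coupling and diaphorase/resazurin added. Fluorescence read after 20 min at RT, 525/598 nm.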
* marks the source's active call; other numbers are inactive results; ? = inconclusive; / = no result given; [ ] = dose if it differs, or a comment. Many of the other results were omitted from the sample, so hits are more common in it than they were. Unless noted, calls follow the shape of the dose curve; as a rule, active = well fitted curve in the direction sought with a large enough effect; inconclusive = small, poorly fitted or top-dose-only effect, or another doubt; inactive = no such curve, though single readings can be large; an effect the other way counts as inactive or inconclusive.

SMILES	CHX counter	Sm TGR inh	LmPK inh	Shiga inhibitor	TbPYK inhibitor	Giardia FBPA inh
O=C(CC(=O)Nc1cc(Cl)ccc1Cl)Nc1cc(Cl)ccc1Cl	1.4	2.4%	0.4%	-2.9	6.3%	9.0%
COc1ccc(C(=O)NN/C=C/C(=O)c2ccc(Br)cc2)cc1	/	/	/	/	-3.6%	/
Cc1cc(C(=O)CSc2n[nH]c(-c3ccccc3F)n2)c(C)n1Cc1cccs1	17.0*	?	7.1%	38.8	-7.9%	-2.9%
COc1ccc2nc(NC(=S)NC(=O)c3ccco3)sc2c1	33.5*	-15.5%	-2.7%	126.9*	0.9%	?
CCCCN=C1NN=C(c2cccc([N+](=O)[O-])c2)CS1	24.3*	-13.4%	-0.3%	83.6*	-12.4%	-4.1%
COc1ccc(C2C(C(=O)c3ccco3)=C(O)C(=O)N2CCCn2ccnc2)c(OC)c1 (stereo not given)	32.3*	-19.1%	2.4%	47.7	2.8%	-12.7%
CCOc1ccc(NC(=O)c2ccc3nccnc3c2)cc1	51.7*	-13.9%	-2.5%	62.5	2.2%	-11.1%
Cn1c(C(=O)O)c(CC(=O)Nc2ccc3c(c2)OCCO3)c2ccccc21	63.5*	-27.9%	-0.4%	147.3*	1.9%	-6.2%
COc1ccc(NC(=O)C2CCC(=O)N2S(=O)(=O)c2ccc(C)cc2)cc1Cl (stereo not given)	-1.5	-8.3%	-3.8%	-1.9	3.8%	-7.0%
O=C(CCCCn1c(=O)c2ccccc2n(Cc2ccccc2F)c1=O)NCc1ccc2c(c1)OCO2	/	0.4%	/	/	8.9%	/
CCN(CC)C(=O)C1=C(C)N(CCC2=CCCCC2)C(=O)C(CC(=O)NCCN2CCOCC2)C1 (stereo not given)	/	/	/	/	6.4%	/
COCCNC(=S)N1CCN(c2nc(-c3ccc(F)cc3)cs2)CC1	11.7*	-2.6%	-2.7%	19.2	-7.9%	-13.5%
Cc1cc(Br)c(NC(=O)CSc2n[nH]c(N)n2)c(Br)c1	/	/	/	/	-6.7%	/
CCOc1ccc(CCNC(=O)CCS(=O)(=O)c2ccc(Cl)cc2)cc1OCC	-2.2	-3.0%	-5.6%	-15.3	10.5%	/
Cn1c(-c2ccccc2)cnc1NCc1cc2c(cc1[N+](=O)[O-])OCO2	53.0*	-13.7%	0.0%	60.0*	2.5%	?
N#Cc1ccc(NC(=O)Nc2ccccc2Br)c2n[nH]nc12	/	/	/	/	-8.3%	/
CCOC(=O)c1sc(-c2cccs2)nc1C	42.7*	1.6%	-18.1%	129.6*	-3.2%	7.2%
CN(Cc1ccccc1)C(=O)C1CCN(S(=O)(=O)c2cccc3nonc23)CC1	-2.2	-0.3%	4.8%	-7.4	1.0%	-7.9%
COCCn1c(=O)c(-c2cccc(C#N)c2)nc2cnc(Oc3ccc(OC)cc3)nc21	/	/	/	/	/	-5.2%
COc1ccc(S(=O)(=O)N(C)C(C)CCc2ccco2)cc1 (stereo not given)	-2.0	20µM*	4.8%	18.2	-9.3%	-8.5%
N/C(Cc1ccc(Cl)cc1)=N\OC(=O)c1ccccc1	23.7*	-5.4%	3.1%	56.9	0.5%	-1.7%
O=C(CCS(=O)(=O)c1ccccc1)Nc1ccc(-c2nc3ccccc3s2)cc1	33.5*	-9.5%	-2.3%	69.0	-1.2%	-0.7%
Cn1c(=O)c2c(nc(NC3CCCC3)n2C)n(C)c1=O	25.1*	1.9%	4.2%	-2.7	-6.1%	5.9%
O=C(N/N=C/c1cccc([N+](=O)[O-])c1)c1ccc2c(c1)OCCO2	42.5*	-10.5%	-0.6%	61.8*	2.4%	-7.4%
CCN(c1ccccc1C)S(=O)(=O)c1cc2c3c(c1)CCC(=O)N3CCC2	-2.6	-0.7%	0.6%	-6.3	-0.1%	/
SMILES	CHX counter	Sm TGR inh	LmPK inh	Shiga inhibitor	TbPYK inhibitor	Giardia FBPA inh
CCc1ccc2occ(CC(=O)Nc3sc4c(c3C(=O)NCCOC)CCCC4)c2c1	/	-1.7%	/	/	0.6%	/
Cc1nc2cc(-c3ccccc3)nn2c(C)c1CCC(=O)N1CCN(c2ccc(F)cc2)CC1	/	5.1%	/	/	-0.4%	/
COc1ccc(-c2nn3c(=O)c(C)nnc3s2)cc1	28.4	0.5%	0.8%	54.3*	2.6%	11.1%
CO[C@H]1COC(=O)C/C=C\[C@@H](C)[C@H](OC)COC(=O)CCC[C@@H]1C	/	/	/	/	/	-0.7%[12.9 µM]
COc1cccc(NC(=O)c2nn(C)cc2Br)c1	/	/	/	/	-20.2%	/
O=C(CN(C(=O)CNC(=O)c1ccco1)c1ccccc1F)NC1CCCCC1	-3.5	-6.3%	-5.0%	-16.7	-8.0%	10.2%
O=C(Cc1ccccc1[N+](=O)[O-])NCCSCc1c(F)cccc1Cl	40.4*	9.4%	2.1%	40.4	1.4%	0.2%
